Assay outcomes from PubChem BioAssay.
Only some compounds are listed: those with a hit (about 2.8% of all), similar ones and a draw of the others.
Peg3 prom inh: Peg3 promoter-driven luciferase inhibitors, primary screen, cell-based, HeLa, luciferase luminescence; HeLa PEG-Prom luciferase reporter, overnight; 1.7% of 360,000 active; inhibition, % at 20 µM; AID 588405, 2011;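 active = inhibition of at least 50% at 20 µM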
HIF-2a inh: HIF-2a reporter inhibitors, primary screen, luminescence, 786-0 RCC cells; 786-0 RCC cells HIF-2a reporter, luciferase luminescence, overnight; inhibition, % at 18.8 µM; 0.72% of 360,000 active;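 active = inhibition of the luminescence signal of 40% or more relative to plate controls, in a single-dose primary screen at 18.75 µM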
MITF TRPM1 inh: inhibitors of MITF-dependent TRPM1 promoter reporter, primary screen, cell-based, SK-MEL-5, single point, luciferase; inhibition, % at 12.5 µM; 0.83% of 330,000 active; SK-MEL-5 TRPM1 promoter luciferase, 24 h;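 active = mean inhibition across replicates of 60% or more, whatever share of single replicates reaches that level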
EBV LMP1 NFkB: EBV LMP1-driven NF-kappaB luciferase reporter inhibitors, primary screen, cell-based, luminescence, single point; LMP1-induced NF-kappaB luciferase reporter cells; inhibition, % at 12.5 µM; 0.69% of 350,000 active; AID 504558, 2011; in the data active = inhibition above about 41%
PAX8 reporter: inhibitors of PAX8-driven TPO luciferase reporter, primary screen, RMG-I cells, single concentration | SteadyGlo, 24 h | inhibition, % at 12.6 µM | 1.2% of 360,000 active | AID 652154, 2013;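 active = mean replicate inhibition at least 60% with every replicate also reaching 60%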;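 note: luciferase light reporting Pax8 driven TPO promoter activity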
Shn3 3UTR inh: reduction of Shn3 3'UTR firefly luciferase signal, primary screen, Schnurri-3 inhibitor project, cell-based, Clone20 osteoblasts, set 2. Clone20 osteoblast Shn3 3'UTR firefly luciferase, 24 h. inhibition, % at 12.5 µM. 0.52% of 360,000 active;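 active = mean inhibition of at least 75% with every replicate also reaching 75%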
Hits are given with their value; – = inactive; · = no result shown; ! = a repeat was not active.

SMILES	Peg3 prom inh	HIF-2a inh	MITF TRPM1 inh	EBV LMP1 NFkB	PAX8 reporter	Shn3 3UTR inh
CC(C)c1nnc(NC(=O)c2nc(S(=O)(=O)Cc3ccccc3F)ncc2Cl)s1	·	·	·	·	–	·
CC(C)C(CCNC1CCN(C)CC1)c1ccc(Cl)cc1 (centres undefined)	100	–	90	–	–	–
COC(=O)c1ccc(CNC(=O)Cn2cnc3c(OCc4ccccc4)ncnc32)cc1	84	–	–	–	–	–
Cc1cccc(S(=O)(=O)N2C[C@H](O)COC[C@H]3O[C@@H](CC(=O)Nc4ccc(-c5ccccc5)cc4)CC[C@@H]32)c1	·	·	·	·	–	·
S=C(NNc1ccnc2cc(Cl)ccc12)Nc1ccc(Cl)cc1Cl	52	–	65	–	–	88
O=C(CCCN1C(=O)/C(=C/c2ccccc2OC(F)F)SC1=S)Nc1cccnc1	–	–	–	–	98	–
O=C(c1ccc(F)cc1)N1[C@H](CO)[C@@H]2c3ccccc3NC[C@@H]21	·	·	·	·	–	·
C[C@H]1CN([C@@H](C)CO)C(=O)c2cccc(NC(=O)NC3CCCCC3)c2O[C@H]1CN(C)C(=O)Nc1cccc2ccccc12	·	·	·	·	–	·
O=C(NC(c1ccc(Cl)cc1)c1c(O)ccc2ccccc12)c1ccccc1 (centres undefined)	58	–	–	–	·	–
O=C(c1cccc(F)c1)N1CCN(c2cccc(Cl)c2)CC1	–	–	–	44.7	–	–
O=C(C[C@@H]1C[C@@H]2c3cc(NC(=O)C4CCC4)ccc3O[C@@H]2[C@H](CO)O1)NCc1ccc(-c2ccccc2)cc1	·	·	·	·	–	·
CCOC(=O)Cn1c(=O)c2c(nc3n2CCCCN3c2ccc(C)cc2)n(C)c1=O	–	–	–	–	–	–
O=C(c1cnccn1)N1CC(=O)N2[C@H](C1)[C@@H](c1ccc(-c3ccccc3)cc1)[C@@H]2CO	·	·	·	·	–	·
C[C@@H]1CN([C@@H](C)CO)C(=O)c2cc(C#Cc3ccncc3)cnc2O[C@H]1CN(C)CC1CCCC1	·	·	·	·	–	·
N#Cc1ccc(Oc2cccc3cccnc23)c([N+](=O)[O-])c1	–	–	–	–	–	–
C[C@H](CO)N1C[C@H](C)[C@H](CN(C)C(=O)Nc2cccc3ccccc23)Oc2ncc(/C=C/c3ccccc3)cc2C1=O	·	·	·	·	–	·
COc1ccc2cc3c(N)nn(C(=O)C4CCC(C(C)(C)C)CC4)c3nc2c1 (centres undefined)	–	–	·	75	–	–
COCc1cc([C@@H]2C[C@H]3CN(c4ccccc4)C(=O)[C@]34CCCN24)ccc1OC	54	–	–	–	–	–
CCc1ccc(C=C2SC(=S)N(CCCC(=O)Nc3ccc(C(=O)O)cc3)C2=O)cc1	–	51	·	·	–	–
Cc1ccc(S(=O)(=O)N(C)C[C@H]2Oc3ccc(NS(=O)(=O)c4ccc(F)cc4)cc3C(=O)N([C@@H](C)CO)C[C@H]2C)cc1	·	·	·	·	–	·
O=C(Oc1ccccc1/C=C\C(=O)c1cc2ccccc2o1)c1ccccc1	–	–	–	–	–	–
COc1ccc(N(Cc2cc(=O)[nH]c3ccccc23)C(=O)CCl)cc1	80	–	85	–	–	–
O=C(C[C@@H]1CC[C@@H]2[C@H](COC[C@@H](O)CN2C(=O)Cc2ccccc2)O1)NC1CCCC1	·	·	·	·	–	·
CCc1c(Cc2ccccc2)ncn1CCc1ccccc1OC	·	·	·	·	78	·
COc1ccc(NC(=O)Nc2ccc3c(c2)[C@@H]2C[C@@H](CC(=O)N4CCc5ccccc5C4)O[C@@H](CO)[C@@H]2O3)cc1	·	·	·	·	–	·
CCc1ccc(S(=O)(=O)Nc2c(C)n(C)n(-c3ccccc3)c2=O)cc1	–	–	–	–	–	–
C[C@H](CO)N1C[C@H](C)[C@@H](CN(C)S(=O)(=O)c2ccc(Cl)cc2)OCCCC[C@H](C)Oc2ccc(NS(=O)(=O)c3ccccc3)cc2C1=O	·	·	·	·	76	·
COc1cccc(NC(=O)N2CC(=O)N3[C@H](CO)[C@H](c4ccc(C#CCC5CCCC5)cc4)[C@H]3C2)c1	·	·	·	·	–	·
COc1ccc(NC(=O)Nc2ccc3c(c2)C(=O)N([C@@H](C)CO)C[C@@H](C)[C@@H](CN(C)S(=O)(=O)c2ccc(OC)cc2)O3)cc1	·	·	·	·	–	·
Cc1c(NC(=S)Nc2cccc(Cl)c2)c(=O)n(-c2ccccc2)n1C	–	–	–	–	–	–
